Compound activity deposited in PubChem by The Scripps Research Institute Molecular Screening Center.
Shown are actives, neighbours in structure and some others; about 2.9% of the full set was active somewhere.
PAFAH1B2 inh: PAFAH1B2 (human) inhibition; recombinant PAFAH1B2, FP-rhodamine activity probe, fluorescence polarization; inhibition, % at 3.39 µM; actives 1.2% (n = 340,000); AID 492953;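 active means inhibition above the mean of all tested compounds plus 3 SD, cut at about 24% in these data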;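 further: 0% = enzyme with DMSO and 100% = wells lacking PAFAH1B2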
PAFAH2 inh: inhibitors of human PAFAH2. Q99487. recombinant PAFAH2, FP-rhodamine activity probe, fluorescence polarization. inhibition, % at 3.39 µM. actives 0.99% (n = 340,000);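 active means inhibition above the mean over all tested compounds plus 3 SD, cut at about 30% in these data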;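 further: inhibitors block probe labeling of enzyme so polarization drops; 0% = enzyme with DMSO and 100% = wells lacking PAFAH2 protein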
LYPLA2 counter: LYPLA2 (human) inhibition in PME1 counter-screen | O95372 | recombinant LYPLA2, FP-Rh probe fluorescence polarization | inhibition, % at 5.9 µM | actives 0.38% (n = 320,000) | AID 2177;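 active means inhibition above the screen-wide mean plus 3 SD, limit set per campaign, cut at about 26% in these data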;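 further: 0% = LYPLA2 with DMSO and 100% = wells lacking LYPLA2 enzyme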
Target sequence (O95372 whole entry, looked up): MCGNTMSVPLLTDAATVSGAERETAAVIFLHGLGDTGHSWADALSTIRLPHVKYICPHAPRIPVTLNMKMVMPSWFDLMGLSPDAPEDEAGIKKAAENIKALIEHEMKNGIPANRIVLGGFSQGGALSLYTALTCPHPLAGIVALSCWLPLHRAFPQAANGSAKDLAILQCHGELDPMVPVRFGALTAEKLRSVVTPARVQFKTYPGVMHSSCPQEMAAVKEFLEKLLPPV
LYPLA1 inh: counter-screen for PME1 inhibitors: inhibitors of human LYPLA1; actives 0.16% (n = 320,000); inhibition, % at 5.9 µM; O75608; AID 2174; recombinant LYPLA1, FP-Rh probe fluorescence polarization;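 active means inhibition above the mean of all tested compounds plus 3 SD, set per campaign, cut at about 14% in these data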;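 further: inhibitors block serine hydrolase probe labeling of LYPLA1 so polarization falls; 0% = enzyme with DMSO and 100% = wells lacking LYPLA1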
Target sequence (O75608 whole entry, looked up): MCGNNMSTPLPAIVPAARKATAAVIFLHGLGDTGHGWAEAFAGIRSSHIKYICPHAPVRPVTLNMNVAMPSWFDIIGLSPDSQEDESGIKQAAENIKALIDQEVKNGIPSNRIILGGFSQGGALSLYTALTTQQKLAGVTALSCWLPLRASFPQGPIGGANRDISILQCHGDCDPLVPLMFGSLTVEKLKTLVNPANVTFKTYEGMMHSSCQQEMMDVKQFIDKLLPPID
pPAFAH inh: inhibitors of human plasma PAF acetylhydrolase (pPAFAH); AID 463082; inhibition, % at 3.39 µM; actives 1.5% (n = 330,000); recombinant pPAFAH, FP-rhodamine probe fluorescence polarization; Q13093;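 active means inhibition above the mean inhibition across the screen plus 3 SD, cut at about 25% in these data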;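 further: inhibitors block binding of the rhodamine activity-based probe so polarization drops; 0% = enzyme with DMSO and 100% = wells lacking pPAFAH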
PAFAH1B3 FP inh: PAFAH1B3 (human) inhibition; Q15102; recombinant PAFAH1B3, FP-rhodamine probe, fluorescence polarization; inhibition, % at 3.39 µM; actives 0.28% (n = 340,000);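 active means inhibition above the screen-wide average of all tested compounds plus 3 SD, cut at about 25% in these data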;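 further: 0% = enzyme with DMSO only and 100% = wells lacking PAFAH1B3 protein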
The depositor's hits bear a star; . = no result shown.

SMILES	PAFAH1B2 inh	PAFAH2 inh	LYPLA2 counter	LYPLA1 inh	pPAFAH inh	PAFAH1B3 FP inh
Cc1noc(C)c1CSc1nnnn1-c1ccc(Cl)cc1	0	6	0	1	2	5
Cc1ccc(S(=O)(=O)Nc2ccccc2C(=O)Nc2nc(-c3ccc(F)cc3)cs2)cc1	2	0	-13	-4	25*	-2
Cc1ccc(S(=O)(=O)NNC(=O)C(=O)NNS(=O)(=O)c2ccc(C)cc2)cc1	28*	2	-1	-1	1	-4
CN(C)CCNC(=O)c1cccc(S(=O)(=O)Nc2ccc(F)cc2)c1	0	-7	5	-2	25*	2
Cc1ccc(-n2nc3c([n+]2[O-])CCc2nonc2-3)cc1	-1	-1	-3	1	-4	6
O=C(COC(=O)CC1CC2CCC1C2)Nc1ccccc1Cl (stereo unspecified)	0	45*	.	.	28*	6
C/C(=N\NC(=O)c1nnn(-c2nonc2N)c1C(C)C)c1cc(C)sc1C	6	-1	1	0	2	7
O=C(O)c1cccc(CSc2nc(-c3ccccc3)cc(C(F)(F)F)n2)c1	2	-11	5	-3	26*	7
O=C(O)c1cccc(S(=O)(=O)N(Cc2ccccc2)c2ccccc2Cl)c1	19	5	.	.	.	8
O=C(OCC(=O)N1CCCC1)c1c2c(nc3ccccc13)CCCCC2	6	4	-2	-3	-2	8
COc1ccc(C2CC(c3ccccc3)=NN2c2ccc(C(N)=O)cc2)cc1 (stereo unspecified)	3	5	-1	-5	13	4
Cc1nn(Cc2ccc(C(=O)Nc3nc4c(C)cccc4s3)o2)c(C)c1Br	-2	-33	-26	-17	0	-7
Cc1ccccc1NC(=O)C1CCC(=O)N1 (stereo unspecified)	-4	-5	0	-2	4	6
CN1CCN(C2=C(Cl)C(=O)C(c3cnc(N4CCCCC4)s3)=C(Cl)C2=O)CC1	15	10	8	0	41*	18
Cc1cc(=O)[nH]c(N/N=C/c2cc(C)n(CC(F)(F)F)c2C)n1	7	0	-1	3	3	5
COc1ccc(Cl)cc1NC(=O)COC(=O)c1cc(C)oc1C	10	-2	.	.	6	4
Cc1nnc2ccc(-c3ccc(NC(=O)c4ccc(Cl)nc4)cc3)nn12	.	.	-1	0	1	.
Cc1ccc(S(=O)(=O)NC(CC(C)C)C(=O)Nc2ccncc2)cc1 (stereo unspecified)	25*	7	0	4	2	-4
O=C(O)c1cc(S(=O)(=O)N(Cc2ccccc2)c2ccc(Cl)cc2)ccc1Cl	29*	-21	5	1	1	3
NC1=C(Cl)C(=O)c2ccc(S(N)(=O)=O)cc2C1=O	25*	48*	.	.	.	69*
Cc1occc1C(=O)O/N=C(\N)c1ccc(Cl)cc1	34*	2	-5	-4	0	1
CCOc1ccc(N(CC)C(=O)COc2cc(=O)n(C)c3ccccc23)cc1	8	1	-1	2	28*	2
O=C(NCc1ccc2c(c1)OCO2)c1nnc(Cc2ccc(Cl)cc2)o1	-4	2	2	4	29*	2
O=C(O)C1CSC(c2ccncc2)N1 (stereo unspecified)	3	8	5	-1	2	5
CC1=C(C(=O)OC(C)C)C(c2coc3ccccc3c2=O)C2=C(CCCC2=O)N1 (stereo unspecified)	2	-5	0	-1	4	6
SMILES	PAFAH1B2 inh	PAFAH2 inh	LYPLA2 counter	LYPLA1 inh	pPAFAH inh	PAFAH1B3 FP inh
Cc1cc(NCCCn2ccnc2)n2nc(C)c(-c3ccc(Cl)cc3)c2n1	0	4	11	5	25*	5
COc1ccccc1NC(=O)CSc1ccc(-c2ccc(-n3ccnc3)cc2)nn1	4	2	0	-3	5	2
COc1ccccc1N1CCN(Cc2ccc(O)c3ncccc23)CC1	7	0	2	2	4	5
C[C@H]1CCC[C@]2(C)C[C@H]3OC(=O)C(CN4CCCCCC4)[C@H]3C=C12 (stereo partly specified)	30*	19	-5	1	7	2
CC1(C)CC(NC(=O)C2CCC(=O)N(Cc3ccccc3F)C2)CC(C)(C)C1 (stereo unspecified)	28*	3	.	.	.	15
Oc1ccc(/C=N/Nc2nc(-c3cccnc3)nc3ccccc23)c(O)c1	3	-3	11	-5	25*	25
CCOC(=O)CSc1nnc(-c2cc(OC)c(OC)c(OC)c2)o1	5	-2	8	1	1	0
O=C(O)c1cccc(NC(=O)c2ccc3c(c2)C(=O)N(c2cccc([N+](=O)[O-])c2)C3=O)c1	2	-5	24	0	1	7
CN(C(=O)COC(=O)c1cc2c(s1)CCCCC2)c1ccccc1	1	23	-5	0	17	5
Nc1ccc(C2CCCc3nonc32)c2nonc12 (stereo unspecified)	0	4	6	-2	2	3
COC/C=C/C1=CC2=CC(=O)C(C)(OC(=O)c3cnc4ccccc4n3)C(=O)C2=CN1c1ccc(OC)cc1 (stereo unspecified)	4	14	3	2	19	7
C[C@H](NS(=O)(=O)OCC(Cl)(Cl)Cl)C1CC1c1ccccc1 (stereo partly specified)	32*	5	0	-1	26*	-7
Cc1cnc(NC(=O)C2(c3ccccc3)CC2)s1	29*	1	4	-2	3	7
COC(=O)c1cc2c(C)nn(-c3ccccc3)c2s1	2	2	-2	-2	-6	7
O=c1[nH]c(SCCOc2cccc3ccccc23)nc2ccccc12	2	-1	-6	-2	3	3
O=[N+]([O-])c1cc2no[n+]([O-])c2cc1N1CCCCC1	70*	74*	.	.	.	86*
Nc1nc(-c2ccccc2)c(N=Nc2cccc3ccccc23)s1	3	-2	0	-1	31*	6
CN1CCN(C2=C(Cl)C(=O)c3ccccc3C2=O)CC1	39*	57*	.	.	.	66*
Cc1ccc(S(=O)(=O)NCC2(c3ccccc3)CCOCC2)cc1	26*	9	0	-3	0	6
O=Cc1ccc(N2N=C(c3ccccc3)CC2c2ccccc2)cc1 (stereo unspecified)	12	21	-1	-5	30*	17
